# Laboratory results from PubChem BioAssay AID2557 (NMMLSC, 2010).
# Screen size: about 330,000 compounds; about 650 (0.2%) were called active. The sample holds actives, similar compounds and a random draw of the others, so the mix is not that of the screen. Unmarked numbers belong to inactive results. Rule as the data show it: active = inhibition above about 50%; inactive = the rest.
# Molecular target: Integrin alpha-4 (Homo sapiens) (UniProt P13612)
# Assay: inhibition in human VLA-4 binding assay, primary screen, VLA-4 allosteric modulator project, MLPCN library, flow cytometry, VLA-4 expressing cells (AID 2557)
# Conditions: ligand binding flow cytometry, active compounds read high, about 7 µM as worked out from the volumes in the protocol
# Integrin alpha-4 (Homo sapiens), sequence (P13612 whole entry, looked up): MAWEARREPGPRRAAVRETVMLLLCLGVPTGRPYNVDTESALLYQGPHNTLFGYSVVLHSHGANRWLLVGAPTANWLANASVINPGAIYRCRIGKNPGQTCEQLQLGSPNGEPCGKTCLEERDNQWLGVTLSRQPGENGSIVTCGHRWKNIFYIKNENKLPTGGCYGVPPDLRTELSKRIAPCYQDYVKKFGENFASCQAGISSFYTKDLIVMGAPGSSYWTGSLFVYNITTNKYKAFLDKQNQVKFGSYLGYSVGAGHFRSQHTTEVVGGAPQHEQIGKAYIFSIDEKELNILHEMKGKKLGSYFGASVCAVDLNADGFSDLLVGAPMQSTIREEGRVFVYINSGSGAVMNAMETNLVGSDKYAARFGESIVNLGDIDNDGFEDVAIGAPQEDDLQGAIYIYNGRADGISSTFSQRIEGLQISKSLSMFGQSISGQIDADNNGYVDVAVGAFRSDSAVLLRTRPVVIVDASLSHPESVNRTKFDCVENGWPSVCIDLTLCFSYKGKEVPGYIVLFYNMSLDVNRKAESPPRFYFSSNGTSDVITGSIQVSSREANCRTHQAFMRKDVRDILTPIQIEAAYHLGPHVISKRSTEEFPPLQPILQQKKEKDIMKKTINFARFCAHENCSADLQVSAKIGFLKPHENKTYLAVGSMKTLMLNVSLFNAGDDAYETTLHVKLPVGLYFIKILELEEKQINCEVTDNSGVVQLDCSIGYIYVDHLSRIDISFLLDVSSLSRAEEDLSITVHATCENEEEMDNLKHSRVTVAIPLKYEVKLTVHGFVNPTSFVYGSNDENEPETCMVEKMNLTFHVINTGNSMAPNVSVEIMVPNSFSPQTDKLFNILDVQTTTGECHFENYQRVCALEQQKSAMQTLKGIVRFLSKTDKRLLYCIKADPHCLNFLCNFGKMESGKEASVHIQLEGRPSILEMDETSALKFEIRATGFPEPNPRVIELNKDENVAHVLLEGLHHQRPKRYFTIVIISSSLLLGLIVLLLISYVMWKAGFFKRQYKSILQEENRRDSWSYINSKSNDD
row,SMILES,inhibition
1,Cc1cc(C(=O)OCC(=O)Nc2ccc(F)c(F)c2)c(C)o1,49.7% (active)
2,CC(=O)N1CCc2cc(S(=O)(=O)NC3CCCCC3)ccc21,-5.2%
3,O=C(CSc1ncnc2sccc12)NC1CCS(=O)(=O)C1 (configuration not stated),6.26%
4,C=CCSc1nnc2c(n1)-c1cccc3cccc-2c13,-4.2%
5,COc1ccccc1N1CCN(c2ncnc3sc(C)c(-c4ccccc4)c23)CC1,-10.6%
6,COc1ccc2c3c1O[C@H]1C[C@@H](O)C=C[C@@]31CCN(C)C2,13.3%
7,CC1(C)CC(=O)C(N=Nc2c(F)cccc2F)=C(O)C1,6.6%
8,Cc1ccc(-c2cc(N)on2)cc1,19.5%
9,COc1cc(C(C(=O)NC2CCCC2)N(C(=O)c2ccco2)c2ccccc2C(C)=O)cc(OC)c1OC (configuration not stated),-1.99%
10,Cc1cccc(CN2CCC(n3nccc3NC(=O)c3ccccc3C)CC2)n1,-1.23%
11,Cn1c(=NC(=O)c2ccc3c(c2)OCCO3)sc2cc(S(C)(=O)=O)ccc21,4.69%
12,CCn1c(C)nc2cc(C(=O)NNS(=O)(=O)c3ccc(C)cc3C)ccc21,1.05%
13,C=CC(COCc1ccccc1)N(CC(=O)OC)S(=O)(=O)c1cc(Br)ccc1OC (configuration not stated),0.47%
14,CCOC(=O)c1ccc(N2C(=O)CC(N3CCC(C(=O)OCC)CC3)C2=O)cc1 (configuration not stated),24.6%
15,Brc1cc(Br)c(Oc2cc(Br)c(Br)cc2Br)cc1Br,11.2%
16,COc1cccc(CCNC(=O)c2cccc(NC(=O)C3=C(C)OCCS3)c2)c1,4.07%
17,CCN(CC(=O)NCc1ccc(Cl)cc1)C(=O)CSc1ccccc1,-3.34%
18,OCC[C@H]1C[C@H](O)[C@@H](O)[C@]2(CCc3ccccc3O2)O1,-21%
19,Cc1ccc(S(=O)(=O)N(Cc2ccccc2)c2ccccn2)cc1[N+](=O)[O-],6.28%
20,Cc1ccccc1C(=O)Nc1cccc(-c2nnc(SCC(=O)O)n2C)c1,5.4%
21,O=C(Nc1cccc(-c2cccc(Cl)c2)c1)C1CCN(C2CCC2)CC1,3.72%
22,CCNC(=S)NNC(=O)C1CCN(Cc2ccccc2)CC1,8.74%
23,CCOC(=O)C1(CCOc2ccccc2)CCN(Cc2cc(OC)c(O)cc2Cl)CC1,7.42%
24,COc1ccccc1NC(=O)c1cc(Cl)nc2ccccc12,7.01%

row,SMILES,inhibition
1,CC(C)C[C@@H](CO)N1CCN(Cc2ccc(O)cc2)CCC1=O,25.2%
2,O=C(COc1ccccc1F)NNC(=O)c1ccc(N2CCCCC2)c([N+](=O)[O-])c1,19.2%
3,O=C(Cn1cc2c(n1)CCCCC2)NCCN1CCOCC1,-8.14%
4,Cc1c(C(=O)c2cccc([N+](=O)[O-])c2)c2ccccn2c1CCC#N,-34.5%
5,C=C(C)CNC(=S)/N=c1\scc(C)n1CC,5.83%
6,COc1cccc(N2CCN(C3CC(=O)N(c4ccc(Cl)cc4)C3=O)CC2)c1 (configuration not stated),94.7% (active)
7,CCOP(=O)(OCC)C(Nc1ccc([N+](=O)[O-])cc1)c1ccc(Cl)cc1 (configuration not stated),-0.81%
8,Cn1cc(CN2CCC(C(O)CCc3ccccc3)CC2)c(-c2ccccc2F)n1 (configuration not stated),-11.7%
9,COCCNC(=O)Cn1cc2c(n1)CCCCC2,54.5% (active)
10,CC(=O)NC12CC3CC(C1)CC(C(=O)N1CCN(S(=O)(=O)c4cccs4)CC1)(C3)C2,49.5% (active)
11,COc1ccccc1NC(=O)c1cc(Cl)nnc1Cl,50.6% (active)
12,Cc1cnc(NC(=O)C2CCCC2)s1,92.5% (active)
13,O=C(CN1CCC(NC(=O)Nc2ccccc2)CC1)Nc1cccc([N+](=O)[O-])c1,50.6% (active)
14,Cc1cc(C)n(CC(O)CN(c2ccccc2)S(=O)(=O)c2ccc3ccccc3c2)n1 (configuration not stated),50.2% (active)
15,Fc1cc(Br)ccc1NC(=S)Nc1cccnc1,12.9%
16,Nc1nnnn1/N=C/c1cccc(Br)c1,0.88%
17,O=C(CCS(=O)(=O)c1ccc(Br)cc1)NCCc1ccc(Cl)cc1,-4%
18,CCOC(=O)Nc1ccc(NC(=O)OCC)cc1,10.4%
19,CC(=O)NC12CC3CC(C1)CC(C(=O)N1CCN(C(=O)c4ccco4)CC1)(C3)C2,6.83%
20,CCNC(=S)NNC(=O)Cc1ccccc1,94.9% (active)
21,N#CCC(=O)NC1CCC(CC2CCC(NC(=O)CC#N)CC2)CC1 (configuration not stated),-12%
22,CCn1c(/C=N/NC(=O)c2ccc(OC)cc2)nc2ccccc21,-11%
23,CC1O[C@@H](OC2C(O)C(C)O[C@H](OC(=O)[C@]34CCC(C)(C)C[C@H]3C3=CCC5[C@@]6(C)CC(O)C(O[C@@H]7OC(CO)C(O)[C@@H](O)[C@@H]7O)[C@@](C)(C(=O)O)C6CC[C@@]5(C)[C@]3(CO)CC4)C2O[C@H]2OC(C)[C@@H](O[C@@H]3OCC(O[C@@H]4OC(CO)C(O)[C@H](O)C4O)[C@@H](O)[C@@H]3O)[C@H](O)C2O)C(O)C(O)C1O (some centres not stated),-0.38%
